Data on 21 compounds can be found in PubChem BioAssay AID1259349 (Broad Institute, 2017).

Among all 17,000 compounds or so, about 1,100 (6.5%) were called active.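 Rule for the calls: active = z-score of -3 or lower, meaning strong loss of probe binding signal; inactive = the rest.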 This excerpt belongs to a sample that is enriched for actives.

Insulin-degrading enzyme (Homo sapiens), sequence (P14735 42-1019 limits assumed): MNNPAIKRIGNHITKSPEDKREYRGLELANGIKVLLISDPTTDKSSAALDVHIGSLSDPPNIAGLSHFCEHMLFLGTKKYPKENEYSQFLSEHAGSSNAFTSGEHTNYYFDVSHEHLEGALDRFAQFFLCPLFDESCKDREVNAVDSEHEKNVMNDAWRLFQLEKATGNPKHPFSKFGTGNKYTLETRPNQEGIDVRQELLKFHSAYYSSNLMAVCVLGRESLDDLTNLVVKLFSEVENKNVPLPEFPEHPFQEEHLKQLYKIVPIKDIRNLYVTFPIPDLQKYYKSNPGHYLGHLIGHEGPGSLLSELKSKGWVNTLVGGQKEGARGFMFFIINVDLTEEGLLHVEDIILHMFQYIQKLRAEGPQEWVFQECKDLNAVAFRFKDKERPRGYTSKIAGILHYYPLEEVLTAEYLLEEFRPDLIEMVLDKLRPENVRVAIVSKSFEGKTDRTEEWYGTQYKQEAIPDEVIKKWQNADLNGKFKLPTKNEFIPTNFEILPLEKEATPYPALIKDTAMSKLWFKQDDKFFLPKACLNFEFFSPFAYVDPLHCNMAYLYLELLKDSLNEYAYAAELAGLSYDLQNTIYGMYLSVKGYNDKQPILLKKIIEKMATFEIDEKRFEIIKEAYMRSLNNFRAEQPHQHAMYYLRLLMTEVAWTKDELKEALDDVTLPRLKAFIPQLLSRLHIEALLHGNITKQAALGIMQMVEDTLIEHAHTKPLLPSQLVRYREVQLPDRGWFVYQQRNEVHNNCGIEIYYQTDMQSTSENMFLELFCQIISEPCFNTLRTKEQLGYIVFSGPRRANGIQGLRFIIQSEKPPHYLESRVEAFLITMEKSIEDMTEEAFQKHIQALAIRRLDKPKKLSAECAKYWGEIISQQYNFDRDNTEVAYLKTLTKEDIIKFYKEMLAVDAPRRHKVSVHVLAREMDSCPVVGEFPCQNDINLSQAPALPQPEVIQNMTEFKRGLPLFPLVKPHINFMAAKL

This assay has as its target Insulin-degrading enzyme (Homo sapiens) (UniProt P14735). As to the kind of experiment: displacers of FL-6b probe from IDE – biochemical, fluorescence anisotropy, probe displacement, primary screen (AID 1259349).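 Note: His-tagged human IDE residues 42-1019 made in E. coli with 30 nM FL-6b probe.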 To be noted: purified IDE, FL-6b probe fluorescence polarization; at 20 µM; hits give low values.
On to `CO[C@@H]1CN(C)C(=O)c2ccc(NS(=O)(=O)c3c(C)noc3C)cc2OC[C@H](C)NC[C@@H]1C`, for which the z-score is 1.77 (inactive). Under `C[C@@H]1COCc2cn(nn2)CC[C@H](C)C(=O)N1` stands 0.508 (inactive); under `O=C(C1CCCC1)N1[C@@H](CO)[C@@H](c2ccccc2)C12CN(Cc1ccc(F)cc1)C2`, 1.26 (inactive); under `COc1ccc(C#Cc2ccc([C@@H]3[C@@H](CO)N4CCCCN(C(=O)c5ccncc5)C[C@@H]34)cc2)cc1`, -0.38 (inactive). On to `O=C(c1ccc(F)cc1)N1CCCCN2[C@@H](CO)[C@H](c3ccc(-c4ccccc4)cc3)[C@@H]2C1`, for which the z-score was -0.452 (inactive). Turning to `CN(C)C(=O)c1cccc(-c2ccc([C@H]3[C@H](CO)N4C(=O)CN(C(=O)Cc5ccccc5)C[C@@H]34)cc2)c1`, the z-score is 3.83 (inactive). With `COCC(=O)N1CC(=O)N2[C@H](C1)[C@@H](c1ccc(C#Cc3cccc(OC)c3)cc1)[C@@H]2CO` the figure was -5.09 (active). Under `O=C(Cc1cccnc1)N1CC(=O)N2[C@H](CO)[C@@H](c3ccc(/C=C/c4ccccc4)cc3)[C@H]2C1` stands -1.1 (inactive); under `CCS(=O)(=O)Nc1ccc2c(c1)C(=O)N(C)[C@H]1CC[C@H](CC(=O)N[C@@H]3CCN(Cc4ccccc4)C3)O[C@H]1CO2`, -0.74 (inactive). Regarding `CO[C@H](CN(C)C(=O)c1cnccn1)[C@@H](C)CN([C@@H](C)CO)S(=O)(=O)c1ccccc1`, the z-score was 1.89 (inactive). In the case of `COCC(=O)N1[C@H](CO)[C@@H](c2ccc(C#Cc3ccccc3F)cc2)[C@@H]1C#N`, the z-score is -3.16 (active).

As to `CCS(=O)(=O)NCC[C@H]1CC[C@@H](NC(=O)Nc2cc(Cl)cc(Cl)c2)[C@@H](CO)O1`, the z-score is 2.83 (inactive). With `N#C[C@@H]1[C@H](c2ccc(C#Cc3ccccc3F)cc2)[C@H](CO)N1C(=O)C1CCCCC1`, the z-score is -0.57 (inactive). Under `COc1ccccc1NC(=O)N1[C@@H]2CNC[C@H]1C2c1ccc(-c2ccccc2C)cc1` (some centres not stated) stands -4.4 (active); under `COc1ccc(-c2ccc3c(c2)[C@@H]2[C@@H](CCN2C(=O)c2cccc(F)c2)[C@H](CO)N3)cc1`, 1.25 (inactive); under `COCC#Cc1ccc([C@@H]2[C@H]3CN(C(=O)C4CCOCC4)CC(=O)N3[C@H]2CO)cc1`, 2.55 (inactive). As to `N#C[C@H]1[C@H](c2ccccc2)[C@@H](CO)N1C(=O)c1cccnc1`, the z-score was 1.75 (inactive). As to `O=C(c1ccc(F)cc1)N1CCCCN2[C@H](C1)[C@@H](c1ccc(C#CC3(O)CCCC3)cc1)[C@@H]2CO`, the z-score is -3.65 (active).

With `COc1ccc(-c2ccccc2[C@H]2[C@@H](CO)N(C(=O)c3cccnc3)[C@H]2C#N)cc1`, the z-score was 0.00658 (inactive). `N#C[C@@H]1[C@@H](c2ccc(C3=CCCCC3)cc2)[C@@H](CO)N1C(=O)c1cccc(F)c1`: the z-score is 2.45 (inactive). Under `COc1cccc(-c2ccc([C@H]3[C@H]4CN(C(=O)NC(C)C)CC(=O)N4[C@H]3CO)cc2)c1` stands -10.1 (active).
